Bioassay records: PubChem, several laboratories
An excerpt weighted towards active compounds, which were near 4.2% of everything screened.
TIM10 inh = growth inhibitors of TIM10 yeast strain. S. cerevisiae TIM10 strain growth, BacTiter-Glo luminescence, 24 h. inhibition, % at 10 µM. 330,000 compounds, 1.4% hits;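 active = inhibition of 40% or more at the single tested concentration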;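 also: wild-type TIM10 isogenic control strain grown at permissive 25 °C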
tim23-1 inh = inhibits growth of tim23-1 mutant yeast; S. cerevisiae tim23-1 growth, BacTiter-Glo luminescence, 24 h; inhibition, % at 20 µM; 330,000 compounds, 1.3% hits; AID 463212;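 active = growth inhibition of the mutant yeast at or above 50%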;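 also: temperature-sensitive mutant grown at 25 °C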
NLRP3 yeast inh = inhibitors of NALP3 inflammasome in yeast. 330,000 compounds, 0.39% hits. Yeast reconstituted NLRP3/ASC/caspase-1, beta-gal luminescence, 24 h. inhibition, % at 10 µM;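 active = inhibition of 50% or more; inactive = inhibition below 50%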
NALP1 inh = blocks the NALP1 inflammasome reconstituted in yeast. inhibition, % at 10 µM. 280,000 compounds, 0.61% hits. S. cerevisiae NALP1/ASC/caspase-1 growth, X-gal OD620, 72 h; in the data active = inhibition mostly above about 24%, no sharp cut-off; inactive = mostly below about 32%
V-ATPase pHluor = yeast V-ATPase proton transport regulation by pHLuorin | S. cerevisiae, pHLuorin cytosolic pH fluorescence | response, % at 10 µM | 350,000 compounds, 0.37% hits | AID 504577; in the data active = response mostly above about 7.3%, no sharp cut-off; inactive = mostly below about 5.4%; also: actives read high
tim10-1 inh = growth inhibitors of tim10-1 mutant yeast. AID 463190. 330,000 compounds, 2.2% hits. inhibition, % at 20 µM. S. cerevisiae tim10-1 ts strain growth, BacTiter-Glo, 24 h;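 active = inhibition of at least 40%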;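 also: mutant grown at 25 °C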
tim10-1 confirm = tim10-1 yeast growth inhibition, confirmed; AID 463213; S. cerevisiae tim10-1 ts strain growth, BacTiter-Glo, 24 h; shares compounds with tim10-1 inh; 7,400 compounds, 56% hits; inhibition, % at 20 µM;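 active = inhibition of yeast growth at or above a set limit in either of two repeat tests at 20 µM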;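 also: tim10-1 mutant grown at permissive 25 °C to find synthetic lethal compounds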
Each line names hits and unclear results; the compound was inactive in the other large screens (follow-up assays come after a bar, where shown).

C=C(C)C1Cc2c(C)nn(-c3nc(C)cc(C)n3)c2C1 (stereo unspecified)	tim10-1 inh 42 | tim10-1 confirm inactive
CCn1c2ccccc2c2c3ncc4cccn4c3ccc21	tim10-1 inh 49 | tim10-1 confirm 30
CC(C)=CCC1=C(OCC(=O)O)C(=O)c2ccccc2C1=O	tim10-1 inh 52 | tim10-1 confirm 44
CC(Cc1c[nH]c2ccccc12)C(=O)N1CCN(c2ccccc2F)CC1 (stereo unspecified)	tim10-1 inh 97 | tim10-1 confirm inactive
CCCc1nnc2c(N(C)S(=O)(=O)c3ccc(C)cc3)nc3ccccc3n12	tim10-1 inh 40 | tim10-1 confirm inactive
Cc1c(Cl)cccc1NC(=O)CCC(=O)NNC(=O)CCC(=O)O	none
Cc1ccc(-n2c(Cc3ccccc3)n[nH]c2=S)cc1	tim10-1 inh 40 | tim10-1 confirm inactive
Cc1ccnc(SCc2cc(=O)c(OC(=O)c3ccc(Br)o3)co2)n1	tim10-1 inh 46 | tim10-1 confirm 29
Cc1ccc(-c2nc3ccccn3c2NCc2ccc3c(c2)OCO3)cc1	tim10-1 inh 47 | tim10-1 confirm inactive
CC(=O)c1ccc(NC(=O)C2CCCN2S(=O)(=O)c2cccc3cccnc23)cc1 (stereo unspecified)	none
CC(=O)Nc1ccc(CN2CCN(CC(C)C)C(CCO)C2)cc1 (stereo unspecified)	none
COc1ccc(-c2cc(=O)c3cc(OC)c(OC)cc3[nH]2)cc1	none
CCN(CC)C(=O)C1=C(C)N(Cc2ccc(C(C)(C)C)cc2)C(=O)C(CC(=O)NCCc2ccccn2)C1 (stereo unspecified)	none (no result: TIM10 inh, tim23-1 inh, NLRP3 yeast inh, NALP1 inh, tim10-1 inh)
CCn1c(-c2cc(-c3ccc(C)c(C)c3)nc3ccccc23)n[nH]c1=S	tim10-1 inh 47 (no result: V-ATPase pHluor) | tim10-1 confirm 34
CCOC(=O)c1c(CSc2ccccc2)n(C)c2ccc(O)c(CN3CCOCC3)c12	tim10-1 inh 44 | tim10-1 confirm inactive
COc1ccc(C2CC(c3cccc([N+](=O)[O-])c3)=NN2/C(C)=C/C(C)=O)cc1 (stereo unspecified)	none (no result: TIM10 inh, tim23-1 inh, NLRP3 yeast inh, NALP1 inh, tim10-1 inh)
NNC(=O)c1ccc(CSc2cccc3cccnc23)cc1	none
CCOc1cccc(/C=N/NC(=S)Nc2ccccc2[N+](=O)[O-])c1O	tim10-1 inh 46 | tim10-1 confirm inactive
O=C(CSc1nc(-c2ccccc2)c(-c2ccccc2)o1)NCCCO	none
COc1ccc(OC)c2sc(N3CCCCC3)nc12	tim10-1 inh 43.0 | tim10-1 confirm inactive
COc1ccc(-c2cc(C)no2)cc1S(=O)(=O)N(C)c1ccc(C)cc1	tim10-1 inh 44.8 | tim10-1 confirm inactive
CCN(CC)CCN(C(=O)c1cc2ccccc2cc1OC)c1nc2ccc(F)cc2s1	tim10-1 inh 57 | tim10-1 confirm inactive
Cc1c(C(=O)OC(C)C)[nH]c2c1C(=O)CC(C)(C)C2	none (no result: NALP1 inh, V-ATPase pHluor)
c1ccc(CNc2nc(NCc3ccccc3)c3ccccc3n2)cc1	tim10-1 inh 62 | tim10-1 confirm inactive
COc1ccc(OC(C)C(=O)N2CCN(c3ccccn3)CC2)cc1 (stereo unspecified)	none
CC1=C(/C=C/C(C)=C/C=C/C(C)=C/CO)C(C)(C)CCC1	tim10-1 inh 44 (no result: NALP1 inh) | tim10-1 confirm inactive
COc1ccccc1Sc1nc(-c2ccccn2)ncc1OC	none
Cc1ccc(-n2cc[nH]c2=S)cc1C	none (no result: NALP1 inh)
O=C(NP(=O)(N1CCCC1)N1CCCC1)C1=C(N2CCOCC2)/C(=C/c2cccc([N+](=O)[O-])c2)CC1	none
Cc1[nH]n(-c2ccccc2)c(=O)c1N=Nc1c(O)cc(S(=O)(=O)N(C)C)c2ccccc12	tim10-1 inh 42.7 (no result: NALP1 inh) | tim10-1 confirm inactive
CCOC(=O)COc1ccc(/C=C2\NC(=S)N(CC)C2=O)cc1	none | tim10-1 confirm inactive
COc1cc(SC#N)ccc1N=Cc1c(C)[nH]n(-c2ccc(Cl)cc2)c1=O	tim10-1 inh 41.6 | tim10-1 confirm inactive
O=C(Nc1cc(Br)ccc1O)c1cc(-c2ccco2)on1	none (no result: TIM10 inh, tim23-1 inh, NLRP3 yeast inh, tim10-1 inh)
COc1ccc(S(=O)(=O)N2CCN(C(=O)c3ccc([N+](=O)[O-])o3)CC2)cc1	tim10-1 inh 50.5 | tim10-1 confirm 45.1
Nc1nc(-c2ccccc2)c(N=Nc2ccccc2Cl)s1	tim10-1 inh 55 | tim10-1 confirm inactive
CC(NC(=O)c1cccc(Cl)c1)C1CC2CCC1C2 (stereo unspecified)	tim10-1 inh 45 | tim10-1 confirm 35
CCC(CO)Nc1nc2ccc(Cl)cc2c2ccccc12 (stereo unspecified)	tim10-1 inh 53 | tim10-1 confirm 39
O=C(COC(=O)C12CC3CC(CC(C3)C1)C2)NC12CC3CC(CC(C3)C1)C2	tim10-1 inh 41 | tim10-1 confirm 39
CCC/C=N/NC(=O)CNC(=O)c1ccccc1Cl	none
CCN(CC)Cc1ccc(OC)c(Cl)c1	none
COC(=O)c1ccc(OCc2cc(=O)n3ccsc3n2)cc1	none
COC(=O)C1=CN(C(C)c2ccccc2)C=C(C(=O)OC)C1c1cc(OC)c(OC)c(OC)c1 (stereo unspecified)	tim10-1 inh 43 | tim10-1 confirm inactive
C=C1CCC[C@]2(C)C[C@H]3OC(=O)C(CNC(C)CC)[C@H]3CC12 (stereo partly specified)	tim10-1 inh 43 | tim10-1 confirm 37
COC(=O)c1c(-c2ccccc2Cl)noc1/C=C/N(C)C	tim10-1 inh 40 | tim10-1 confirm inactive
Cc1ccc2nc(/C(C#N)=C/c3ccc(-c4ccccc4C(=O)O)o3)[nH]c2c1	none
Cc1ccc2cc(CN(CC3CCCO3)C(=S)Nc3ccccc3)c(=O)[nH]c2c1 (stereo unspecified)	tim10-1 inh 44 | tim10-1 confirm inactive
CCOC(=O)Cc1nnc2c(Nc3ccc(Cl)cc3)nc3nonc3n12	tim10-1 inh 51 | tim10-1 confirm 33
Cc1nn(CC(=O)NC(C)C)c(C)c1[N+](=O)[O-]	none
CCOc1cccc(-c2cc(-c3n[nH]c(=S)n3CC)c3ccccc3n2)c1	tim10-1 inh 53 | tim10-1 confirm inactive
CCCCNC(=S)N/N=C/c1cccc(OCC)c1O	none
N#C/C(=C\c1cccc(O)c1)c1nc2ccccc2o1	none
Cc1ccc(N2CSC3=C(C#N)C(c4cccs4)CC(=O)N3C2)cc1 (stereo unspecified)	tim10-1 inh 40 | tim10-1 confirm inactive
COc1ccc(C(=O)COc2cccc(NC(=O)c3ccco3)c2)cc1	none
Cc1ccc(CNCC(O)(c2ccccc2)c2ccc(Cl)cc2)cc1 (stereo unspecified)	none (no result: TIM10 inh, tim23-1 inh, NLRP3 yeast inh, tim10-1 inh)
Cc1ccc(C)c(CSc2nnc(-c3ccccn3)n2N)c1	tim10-1 inh 43.8 | tim10-1 confirm inactive
CC(=O)c1c(C)[nH]c(C(=O)Nc2nc(-c3ccccc3)c(C)s2)c1C	tim10-1 inh 43 | tim10-1 confirm inactive
O=C(COC(=O)CCc1ccccc1)NC12CC3CC(CC(C3)C1)C2	tim10-1 inh 43 | tim10-1 confirm inactive
CC(C)Nc1ccc(C(CC(N)=O)NC(=O)c2ccc(Br)cc2)cc1[N+](=O)[O-] (stereo unspecified)	none (no result: NALP1 inh)
CN(CCc1ccccn1)C1CC(=O)N(c2ccc(Cl)cc2)C1=O (stereo unspecified)	tim10-1 inh 40.5 | tim10-1 confirm 34.2
